ELG1 repair inh: ELG1-dependent DNA repair inhibition; Potency, µM (titrated, usually from 46.1 µM), for the others: at the highest dose activity change, negative = inhibition, usual class: inhibitors; HEK293T ELG1-luciferase reporter, luminescence, 16 h; DNA damage induced by 5-fluorouridine; 2.3% of 330,000 active; note: potency is the fitted concentration of half-maximal effect; nearly all actives have a fitted effect of over 55% in size
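5-Fluorouridine DNA damage + compound/DMSO, 2,000 cells/well, 16 h, 37 °C/5% CO2. ONE-Glo, 30 min RT, luminescence. Readout = decrease in reporter signal.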
IL-1B inflam inh: inflammasome signaling inhibition, IL-1 beta readout | THP-1 LPS/ATP IL-1B secretion, AlphaLISA, 16 h; stronger effect = lower value | activity change, % at 57.5 µM | 4.7% of 360,000 active | AID 743279; in the data active = activity change below about -50%; inconclusive = mostly about -30% to -49%
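Secreted IL-1B measured by AlphaLISA bead assay after 16 h compound exposure of THP-1 cells; compounds (final up to 57.5 uM) added 1 h before LPS (250 ng/mL) and ATP (1.25 mM) stimulation; lower signal means less secretion.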
DT40 TDP1 CPT: growth inhibition of DT40 Tdp1-/-;hTDP1 cells with camptothecin (screen for TDP1 inhibitors) | chicken DT40 Tdp1-/-;hTDP1 cells + 20 nM CPT, ATP luminescence, 48 h | 12% of 420,000 active | Potency, µM (titrated, usually from 46.2 µM), without a hit: at the top dose activity change, negative = growth inhibition, actives largely listed as inhibitors | AID 686979; note: potency is the fitted concentration of half-maximal effect; nearly all actives have a fitted effect of over 55% in size
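Chicken DT40 Tdp1-/- cells stably complemented with human TDP1 were seeded at 400 cells/well in medium containing 20 nM camptothecin, exposed to pin-transferred compounds, and grown at 37 °C for at least 48 hr. Viability was read as ATP luminescence.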
RORgamma inh: inhibitors of mouse ROR gamma transcriptional activity; Drosophila S2 Gal4-RORgamma UAS-luciferase reporter, 20 h; Potency, µM (highest dose often 53.6 µM), for inactives: at the top dose activity change, negative = inhibition, hits mostly inhibitors; 5.4% of 310,000 active; note: potency is the fitted concentration of half-maximal effect; nearly all actives have a fitted effect of over 60% in size
Target sequence (P51450 whole entry, looked up, the tested form may be a part): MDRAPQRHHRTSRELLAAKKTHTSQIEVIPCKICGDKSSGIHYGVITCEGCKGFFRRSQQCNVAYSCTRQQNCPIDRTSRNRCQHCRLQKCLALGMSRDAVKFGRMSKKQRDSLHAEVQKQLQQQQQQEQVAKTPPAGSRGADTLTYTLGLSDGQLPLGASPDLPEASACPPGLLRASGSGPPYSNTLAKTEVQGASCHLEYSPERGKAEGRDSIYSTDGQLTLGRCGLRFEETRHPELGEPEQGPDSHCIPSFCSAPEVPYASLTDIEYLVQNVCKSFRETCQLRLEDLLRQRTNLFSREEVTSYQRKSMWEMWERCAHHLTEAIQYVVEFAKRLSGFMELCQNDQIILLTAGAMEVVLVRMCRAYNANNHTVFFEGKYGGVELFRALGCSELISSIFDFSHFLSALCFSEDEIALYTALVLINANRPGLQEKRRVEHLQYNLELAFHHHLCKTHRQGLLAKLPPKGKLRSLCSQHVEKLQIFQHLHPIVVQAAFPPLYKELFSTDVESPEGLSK
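Using a luciferase readout, inhibitors were identified by reduced reporter activity in Drosophila cells coexpressing a copper-inducible Gal4–ROR gamma fusion and UAS-driven Photinus luciferase, incubated 20 hr after 700 uM copper sulfate.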
DT40 TDP1 no CPT: qHTS for Inhibitors of human tyrosyl-DNA phosphodiesterase 1 (TDP1): qHTS in cells in absence of CPT; 15% of 420,000 active; DT40 Tdp1-/- hTDP1 cells, no CPT, ATP luminescence, 48 h; AID 686978, 2013; Potency, µM (highest dose often 46.2 µM), without a hit: at the top dose activity change, negative = growth inhibition, hits mostly inhibitors; note: potency is the fitted concentration of half-maximal effect; nearly all actives have a fitted effect of over 55% in size
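Camptothecin absent (DMSO only). Human TDP1-complemented DT40 knockout cells, 400 cells/well, 37 °C for minimum 48 hr; ATP measured via CellTiter-Glo, 30 min dark incubation, luminescence.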
VP16 counter: counter-screen for ROR gamma inhibitors: Gal4-VP16 reporter; Drosophila S2 Gal4-VP16 UAS-luciferase, luminescence, 20 h; Potency, µM (titrated, usually from 53.6 µM), without a hit: at the highest dose activity, negative = inhibition, actives largely listed as inhibitors; 3.5% of 310,000 active; AID 2546;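 note: Gal4-VP16 expression switched on by copper sulfate through the metallothionein promoter; potency is the fitted concentration of half-maximal effect; nearly all actives have a fitted effect of over 50% in size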
* = called active by the depositor; ? = inconclusive; . = no result shown; ! = not confirmed by another sample. Only some compounds are listed: those with a hit (about 21% of all), similar ones and a draw of the others. Unless noted, calls come from the whole dose curve; as a rule, active = well fitted curve in the direction sought with a large enough effect; inconclusive = small, poorly fitted or top-dose-only effect, or another doubt; inactive = no such curve, though single readings can be large; an effect the other way counts as inactive or inconclusive. % is set by controls: 0 for no effect and ±100 for the full control effect.

SMILES | ELG1 repair inh | IL-1B inflam inh | DT40 TDP1 CPT | RORgamma inh | DT40 TDP1 no CPT | VP16 counter
O=C(Nc1ccccc1Cl)c1cc(C2CCCCN2C(=O)CCc2ccccc2)on1 (stereo not drawn) | . | -16.6 | ? | . | ? | .
COc1ccc(NC(=O)c2ccc(S(=O)(=O)N3CCCCCC3)cc2)c(OC)c1 | -10.8% | -11.0 | -27.0% | 15.3% | 13µM* | -4.9%
COc1ccc(CCC(=O)Nc2nc(C)c(C(=O)N(C)C)s2)cc1 | 0.4% | 0.0 | -8.2% | -17.7% | 30.4% | 2.7%
COc1ccc(-c2cc3nc(-c4ccccc4)cc(N4CCN(C(=O)c5ccsc5)CC4)n3n2)cc1 | . | -18.9 | 7.31µM* | . | 5.17µM* | .
COc1ccccc1-c1nnc2n1N=C(c1c(OC)cccc1OC)CS2 | . | . | . | -6.3% | . | 1.2%
COc1ccc(OCCCC(=O)N(C)CC(=O)Nc2c(C)cccc2C)cc1 | 0.7% | 2.9 | -11.2% | . | -6.0% | .
Cc1ccc(S(=O)(=O)Nc2c(C)nn(C)c2C)cc1 | ? | 0.0 | -16.4% | 12.3% | -27.9% | -7.8%
O=C(c1ccccc1F)N1CCC2CC1c1cc(N3CCCCC3)ccc12 (stereo not drawn) | . | 37.5 | ? | . | 18.4µM* | .
COc1ccccc1CNC(=O)CCCn1c(=O)c2ccccc2n(Cc2ccc(F)cc2)c1=O | . | . | 16.4µM* | . | ? | .
O=C1CCCC/C1=C/Nc1ccc(C(=O)O)cc1 | ? | -4.8 | -6.0% | 15.4% | 1.0% | 4.2%
Cc1cccc(C(=O)NNC(=O)c2ccc(Br)cc2)c1 | ? | -12.4 | -8.6% | 1.1% | -18.7% | 1.9%
N#Cc1ccc(CN2CCCC3(CCN(S(=O)(=O)c4ccccc4)CC3)C2)cc1 | . | . | ? | 9.1% | ? | -8.2%
CC1CSc2n(-c3cccc(C(F)(F)F)c3)cc(-c3ccccc3)[n+]21 (stereo not drawn) | ? | -0.7 | ? | -2.9% | 16.4µM* | -2.3%
COCCNC(=O)c1ccc(CS(=O)(=O)c2ccccc2)o1 | -0.5% | 10.2 | 18.4µM* | -0.1% | 16.4µM* | -10.1%
COc1cccc(-c2nnc(NC(=O)c3cccs3)s2)c1 | ? | -8.3 | -15.4% | -31.8% | -18.0% | 3.8%
C=CC[C@@H](CC(=O)N[C@@H](CO)Cc1ccccc1)C(=O)N[C@H](COC(=O)[C@@H](CC=C)Cc1ccc(F)cc1)Cc1ccccc1 | -0.1% | 14.1 | ? | . | ? | .
c1ccc(CNc2ncnc3sc4c(c23)CCCC4)nc1 | -20.3% | -12.1 | 16.4µM* | -22.1% | 23.1µM* | 5.2%
Cc1cn(CC(=O)NCc2ccc3c(c2)OCO3)c(=O)[nH]c1=O | . | -7.0 | 10.4% | . | -0.1% | .
C=CCN(CC(=O)Nc1cccnc1)S(=O)(=O)c1ccc(Cl)cc1 | -4.0% | -0.4 | -21.0% | . | -17.9% | .
COc1c(Cl)ccc(Cl)c1C(=O)NC(=S)N1CCOCC1 | 9.0% | 8.5 | -6.3% | 3.55µM* | ? | 11.2µM*
Cc1nc2cc(-c3ccc(Cl)cc3)nn2c(C)c1CCC(=O)NCc1ccco1 | 27.9% | 15.5 | ? | -10.4% | ? | -1.8%
O=C(CNC(=O)c1n[nH]c2ccccc12)Nc1ccc(F)c(F)c1F | ? | 21.0 | 3.1% | . | 7.9% | .
CC(=O)N1CCc2cc(Br)cc(S(=O)(=O)CCC(=O)NCc3ccc(F)cc3)c21 | . | . | -5.7% | . | ? | .
CCNC(=O)c1cc(NC(=O)COC)cc2nc(-c3ccncc3)n(C)c12 | . | . | ? | . | -14.8% | .
O=C1NC[C@H](CCCCN2C[C@H](Cc3ccccc3)N(CCc3ccc(O)cc3)C(=O)C2=O)N(CCC2CCCCC2)C1=O | . | -57.5* | ? | . | ? | .
CCOC(=O)C1CCN(C(=O)C2COc3ccccc3C2)CC1 (stereo not drawn) | . | . | 0.3% | . | -16.1% | .
Cc1ccc(CCNS(=O)(=O)c2ccc3c(c2)NC(=O)C(C)C(=O)N3)cc1 (stereo not drawn) | 1.8% | 14.8 | -22.0% | 34.3% | 23.1µM* | -23.2%
O=C(N/N=C/c1ccccc1)c1ccc(N2CCCC2=O)cc1 | . | -15.2 | 0.5% | . | -7.6% | .
COc1cc(OC)cc(C(=O)NC(=S)NNC(=O)Cc2cccs2)c1 | 0.5% | 6.5 | ? | -7.1% | ? | -22.4%

High-throughput results (PubChem BioAssay)
